Data from PubChem BioAssay AID463187 (University of Pittsburgh Molecular Library Screening Center, 2010).
The whole screen tested about 220,000 compounds, of which about 1,500 (0.68%) were called active.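 Rule for the calls: active = Hck-Nef kinase inhibition above about 50% (limit read from the data); inactive = inhibition below that limit.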 Shown is part of a subset that was picked to be rich in actives.

These compounds were tested against Tyrosine-protein kinase HCK (Homo sapiens) (UniProt P08631) (assay: Hck:Nef complex kinase activity blockers – biochemical, Z-Lyte FRET, 384-well, Hck-YEEI, primary screen (AID 463187;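 note: 0% = DMSO with Hck plus Nef and 100% = Hck alone without Nef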)). Conditions: Recombinant Hck-YEEI plus Nef, Z-Lyte FRET kinase assay; at 20 µM; stronger effect = higher value.
Sequence of Tyrosine-protein kinase HCK (Homo sapiens) (P08631 whole entry, looked up): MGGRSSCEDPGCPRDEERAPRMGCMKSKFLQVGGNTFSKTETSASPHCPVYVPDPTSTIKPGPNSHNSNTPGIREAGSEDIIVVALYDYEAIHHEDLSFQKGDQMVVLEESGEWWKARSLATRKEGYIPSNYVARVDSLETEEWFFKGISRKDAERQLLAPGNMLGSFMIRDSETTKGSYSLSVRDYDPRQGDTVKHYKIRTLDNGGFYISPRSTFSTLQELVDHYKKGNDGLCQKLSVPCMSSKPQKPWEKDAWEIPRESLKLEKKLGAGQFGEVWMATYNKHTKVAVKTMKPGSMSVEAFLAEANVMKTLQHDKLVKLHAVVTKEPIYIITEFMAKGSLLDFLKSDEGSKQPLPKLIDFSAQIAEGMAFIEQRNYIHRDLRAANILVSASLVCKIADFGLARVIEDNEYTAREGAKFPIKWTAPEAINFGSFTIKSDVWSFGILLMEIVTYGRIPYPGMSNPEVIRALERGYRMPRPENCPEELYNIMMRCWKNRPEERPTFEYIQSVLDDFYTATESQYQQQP

inhibition, active:
Cc1ccc(S(=O)(=O)c2c(N)n(C)c3nc4ccccc4nc23)cc1 52.7%
COC/C=C/C1=CC2=CC(=O)C(C)(OC(=O)CCC(=O)OC)C(=O)C2=CO1 (stereo not given) 51.9%
CCCn1c(=NC(C)=O)c(C(=O)OCC)cc2c(=O)n3ccccc3nc21 95.9%

inhibition, inactive:
Cc1ccc2nc(-c3ccccc3)cc(C(=O)O)c2c1 3.19%
O=C(N/N=C/c1ccc([N+](=O)[O-])o1)c1cccc(S(=O)(=O)N2CCOCC2)c1 18.1%
COC(=O)CCCC1=CC2=CC(=O)C(C)(OC(=O)c3cccs3)C(=O)C2=CN1CC1CC1 (stereo not given) 10.7%
O=C(O)C1C2C=CC(O2)C1C(=O)NCCc1cccc(Cl)c1 (stereo not given) 15.6%
O=C(COC(=O)c1ccccc1C(=O)N1CCN(c2ccccc2)CC1)NCc1ccccc1 -5.15%
COc1cccc(CNC(=O)CCC2CCCN(C(=O)c3ccoc3C)C2)c1 (stereo not given) 1.1%
CC1CCCN(CCOCCOc2ccccc2-c2ccccc2)C1 (stereo not given) 0.832%
O=C(CN1CCN(c2ccc(O)cc2)CC1)Nc1cc(S(=O)(=O)N2CCOCC2)ccc1Cl 12.6%
O=C(N/N=C/c1coc2ccccc2c1=O)c1cc2ccccc2o1 49.1%
COc1ccc(NC(=O)c2oc3ccc(S(=O)(=O)N4CCOCC4)cc3c2C)cc1 -8.31%
Cc1ccc(N2C(=O)CC(Nc3cccc4ccccc34)C2=O)cc1 (stereo not given) 20.6%
Cc1cccc(/C(N)=N/OC(=O)c2ccccc2Cl)c1 5.79%
COc1ccccc1N=Cc1c(O)c2ccccc2oc1=O 0.48%
O=C1/C(=C/c2cccs2)CCC1C1CCCC1 (stereo not given) 26%
CCN(CC)CCn1c(N)c(S(=O)(=O)c2ccccc2)c2nc3ccccc3nc21 11.1%
Cc1cccc(C)c1NC(=O)C1(C)c2cccc[n+]2CC(=O)N1Cc1cccs1 (stereo not given) 16.8%
COc1cccc(/C=C2\SC(=N)N(c3ccc(F)cc3)C2=O)c1 26.2%
